From PubChem BioAssay (NCI)
The panel holds about 83,000 compounds, 20% with a hit somewhere; the sample as a whole holds those more often.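 Values shown are percent growth following 48 h exposure of cells in 96-well plates to a single concentration of compound; below 10 was considered active.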 Activity calls are given as the source filed them.

What was measured:
Test in all cases: NCI-60 one-dose screen, 48 h (100 = growth as untreated, 0 = no growth, -100 = all killed)
SK-MEL-2 melanoma = details: 10 µM unless noted
EKVX NSCLC = details: 10 µM unless noted
SN12C renal = details: 10 µM unless noted
UO-31 renal = details: 10 µM unless noted
CAKI-1 renal = details: 10 µM unless noted
A498 renal = details: 10 µM unless noted
CCRF-CEM leukemia = details: 10 µM unless noted
MOLT-4 leukemia = details: 10 µM unless noted
SR leukemia = details: 10 µM unless noted
OVCAR-8 ovarian = details: 10 µM unless noted
OVCAR-5 ovarian = details: 10 µM unless noted
OVCAR-4 ovarian = details: 10 µM unless noted
IGROV1 ovarian = details: 10 µM unless noted
OVCAR-3 ovarian = details: 10 µM unless noted
HS 578T breast = details: 10 µM unless noted
NCI/ADR-RES ovarian = details: 10 µM unless noted
ACHN renal = details: 10 µM unless noted
TK-10 renal = details: 10 µM unless noted
RPMI-8226 leukemia = details: 10 µM
SK-OV-3 ovarian = details: 10 µM

Measured: growth

COc1cc(-c2nc(SC(C)C)nc(Nc3ccccc3C)c2C#N)cc(OC)c1OC
inactive: SK-MEL-2 melanoma 103% | EKVX NSCLC 102% | SN12C renal 104% | UO-31 renal 86.3% | CAKI-1 renal 94.1% | A498 renal 88.4% | CCRF-CEM leukemia 103% | MOLT-4 leukemia 110% | SR leukemia 110% | OVCAR-8 ovarian 103% | OVCAR-5 ovarian 99.1% | OVCAR-4 ovarian 110% | IGROV1 ovarian 104% | OVCAR-3 ovarian 121% | HS 578T breast 104% | NCI/ADR-RES ovarian 109%

c1ccc(-c2n(Cc3ccc4ccccc4c3)c3ccccc3[n+]2Cc2ccc3ccccc3c2)cc1
inactive: NCI/ADR-RES ovarian 46.4%
active: SK-MEL-2 melanoma -36.1% | EKVX NSCLC 3.45% | SN12C renal -79.4% | UO-31 renal -79.7% | ACHN renal -4.48% | CAKI-1 renal -44.7% | CCRF-CEM leukemia 2.6% | MOLT-4 leukemia -21.8% | SR leukemia -23.6% | OVCAR-8 ovarian -22.9% | OVCAR-5 ovarian 2.69% | OVCAR-4 ovarian -4.85% | IGROV1 ovarian -77.5% | OVCAR-3 ovarian -84.2% | HS 578T breast -33.8%

Nc1nc(N)c(N=Nc2c(Br)cc(S(N)(=O)=O)cc2Br)c(N)n1
inactive: SK-MEL-2 melanoma 94.9% | SN12C renal 103% | UO-31 renal 98% | TK-10 renal 122% | ACHN renal 114% | CAKI-1 renal 99% | A498 renal 96.4% | CCRF-CEM leukemia 88.3% | MOLT-4 leukemia 95.2% | SR leukemia 34.5% | RPMI-8226 leukemia 106% | OVCAR-8 ovarian 98.4% | OVCAR-5 ovarian 109% | OVCAR-4 ovarian 124% | SK-OV-3 ovarian 108% | IGROV1 ovarian 105% | OVCAR-3 ovarian 73.1% | HS 578T breast 95.1% | NCI/ADR-RES ovarian 107%

COc1ccc(-c2cc(=O)oc3c4c(ccc23)OCN(Cc2ccc(F)cc2)C4)cc1
inactive: SK-MEL-2 melanoma 94.2% | SN12C renal 58.6% | UO-31 renal 42.7% | TK-10 renal 62.4% | ACHN renal 64.7% | CAKI-1 renal 51.7% | A498 renal 38.9% | CCRF-CEM leukemia 52.4% | MOLT-4 leukemia 39.9% | SR leukemia 54.7% | RPMI-8226 leukemia 30.1% | OVCAR-8 ovarian 56.7% | OVCAR-5 ovarian 80.2% | OVCAR-4 ovarian 35.2% | SK-OV-3 ovarian 74.3% | IGROV1 ovarian 64.5% | OVCAR-3 ovarian 52.4% | HS 578T breast 83.1% | NCI/ADR-RES ovarian 45.9%

COc1cccc(OC(=O)c2ccccc2)c1OC(=O)c1ccccc1
active: NCI/ADR-RES ovarian 9.73%
inactive: SK-MEL-2 melanoma 57.6% | EKVX NSCLC 95.4% | SN12C renal 76.7% | TK-10 renal 87.7% | ACHN renal 98.3% | CAKI-1 renal 75.2% | CCRF-CEM leukemia 87.6% | MOLT-4 leukemia 79.5% | RPMI-8226 leukemia 68.6% | OVCAR-8 ovarian 91.6% | OVCAR-5 ovarian 99.4% | OVCAR-4 ovarian 100% | SK-OV-3 ovarian 90.4% | OVCAR-3 ovarian 68.5% | HS 578T breast 86.9%

Cc1nc2cc(Nc3nc(NCCN)nc(Nc4ccc(F)cc4)n3)ccc2n1Cc1ccccc1
inactive: SK-MEL-2 melanoma 90.5% | SN12C renal 85.1% | UO-31 renal 89.3% | TK-10 renal 101% | ACHN renal 96.8% | CAKI-1 renal 94.2% | A498 renal 67.4% | OVCAR-8 ovarian 89.1% | OVCAR-5 ovarian 106% | OVCAR-4 ovarian 77% | SK-OV-3 ovarian 95.5% | IGROV1 ovarian 81.4% | OVCAR-3 ovarian 86.7% | HS 578T breast 102% | NCI/ADR-RES ovarian 103%
active: CCRF-CEM leukemia -13.7% | MOLT-4 leukemia -14.4% | SR leukemia -26.5% | RPMI-8226 leukemia -45%

COc1ccc(/C=C(\C#N)c2ccc(OC)cc2)cc1
inactive: SK-MEL-2 melanoma 54.4% | EKVX NSCLC 92.2% | SN12C renal 67.5% | TK-10 renal 76.7% | ACHN renal 88.3% | CAKI-1 renal 64.7% | A498 renal 46.6% | CCRF-CEM leukemia 55.6% | MOLT-4 leukemia 56.9% | RPMI-8226 leukemia 55.8% | OVCAR-8 ovarian 81.9% | OVCAR-5 ovarian 85.1% | OVCAR-4 ovarian 81.8% | SK-OV-3 ovarian 74.9% | OVCAR-3 ovarian 62.6% | HS 578T breast 86.3%
active: NCI/ADR-RES ovarian 4%

COc1cc(Cn2cc(F)c(=O)[nH]c2=O)cc(OC)c1
inactive: SK-MEL-2 melanoma 114% [50 µM] | EKVX NSCLC 98.6% [50 µM] | SN12C renal 98.9% [50 µM] | UO-31 renal 75.3% [50 µM] | ACHN renal 101% [50 µM] | CAKI-1 renal 92.9% [50 µM] | A498 renal 98.2% [50 µM] | MOLT-4 leukemia 103% [50 µM] | SR leukemia 103% [50 µM] | OVCAR-8 ovarian 101% [50 µM] | OVCAR-5 ovarian 101% [50 µM] | OVCAR-4 ovarian 108% [50 µM] | IGROV1 ovarian 106% [50 µM] | OVCAR-3 ovarian 126% [50 µM] | HS 578T breast 96.7% [50 µM] | NCI/ADR-RES ovarian 112% [50 µM]

O=C1NC(=S)S/C1=C\c1cccc([N+](=O)[O-])c1
inactive: SK-MEL-2 melanoma 103% | SN12C renal 94.1% | UO-31 renal 65.1% | TK-10 renal 107% | ACHN renal 89.2% | CAKI-1 renal 87.5% | A498 renal 96.1% | CCRF-CEM leukemia 78.2% | MOLT-4 leukemia 85.5% | SR leukemia 70.1% | RPMI-8226 leukemia 62.8% | OVCAR-8 ovarian 101% | OVCAR-5 ovarian 96.9% | OVCAR-4 ovarian 88.5% | SK-OV-3 ovarian 104% | IGROV1 ovarian 120% | OVCAR-3 ovarian 100% | HS 578T breast 118% | NCI/ADR-RES ovarian 96.8%

CC(=O)Nc1ccc(S(=O)(=O)N/N=C\c2ccc(Cl)c(Cl)c2)cc1
inactive: SK-MEL-2 melanoma 90.6% | EKVX NSCLC 99.7% | SN12C renal 99.1% | TK-10 renal 93.2% | CAKI-1 renal 91.5% | A498 renal 72.7% | CCRF-CEM leukemia 92.8% | MOLT-4 leukemia 100% | RPMI-8226 leukemia 92.5% | OVCAR-8 ovarian 103% | OVCAR-5 ovarian 108% | OVCAR-4 ovarian 113% | SK-OV-3 ovarian 105% | OVCAR-3 ovarian 111% | HS 578T breast 103% | NCI/ADR-RES ovarian 103%

O=c1[nH]c(=O)n(Cc2ccc(F)cc2)cc1F
inactive: SK-MEL-2 melanoma 111% [50 µM] | EKVX NSCLC 105% [50 µM] | SN12C renal 99.8% [50 µM] | UO-31 renal 89.4% [50 µM] | ACHN renal 105% [50 µM] | CAKI-1 renal 95.3% [50 µM] | CCRF-CEM leukemia 104% [50 µM] | MOLT-4 leukemia 96% [50 µM] | SR leukemia 93.5% [50 µM] | OVCAR-8 ovarian 94.2% [50 µM] | OVCAR-5 ovarian 104% [50 µM] | OVCAR-4 ovarian 108% [50 µM] | IGROV1 ovarian 108% [50 µM] | OVCAR-3 ovarian 116% [50 µM] | HS 578T breast 104% [50 µM] | NCI/ADR-RES ovarian 113% [50 µM]

COc1ccc(-n2ncc3c2ccc2cc(S(=O)(=O)c4ccccc4)c(=O)n(C)c23)cc1
inactive: SK-MEL-2 melanoma 96.3% | SN12C renal 101% | UO-31 renal 94.4% | TK-10 renal 86.3% | ACHN renal 75.4% | CAKI-1 renal 89.3% | A498 renal 70.5% | CCRF-CEM leukemia 96.6% | MOLT-4 leukemia 103% | SR leukemia 86.1% | RPMI-8226 leukemia 85.4% | OVCAR-8 ovarian 65.4% | OVCAR-5 ovarian 98.4% | SK-OV-3 ovarian 83.5% | IGROV1 ovarian 109% | OVCAR-3 ovarian 91.1% | HS 578T breast 49.5% | NCI/ADR-RES ovarian 77.3%
active: OVCAR-4 ovarian 6.65%

CCN(CC)CCCNc1ccc(C)c2sc3ccccc3c(=O)c12
inactive: SK-MEL-2 melanoma 94% | EKVX NSCLC 87.9% | SN12C renal 40.5% | UO-31 renal 44.7% | ACHN renal 20.9% | CAKI-1 renal 64.6% | CCRF-CEM leukemia 21.8% | MOLT-4 leukemia 15.3% | RPMI-8226 leukemia 15.4% | OVCAR-8 ovarian 43.2% | OVCAR-5 ovarian 56.4% | OVCAR-4 ovarian 64.8% | SK-OV-3 ovarian 56.2% | IGROV1 ovarian 51.9% | OVCAR-3 ovarian 68.5% | NCI/ADR-RES ovarian 58.4%
active: SR leukemia -11.8%

N#CCCN1CCN(CCC#N)C1=S
inactive: SK-MEL-2 melanoma 93.4% | EKVX NSCLC 102% | SN12C renal 95.2% | TK-10 renal 98.1% | ACHN renal 102% | CAKI-1 renal 86.4% | A498 renal 87.9% | CCRF-CEM leukemia 111% | MOLT-4 leukemia 103% | RPMI-8226 leukemia 111% | OVCAR-8 ovarian 98.1% | OVCAR-5 ovarian 101% | OVCAR-4 ovarian 108% | SK-OV-3 ovarian 108% | OVCAR-3 ovarian 110% | HS 578T breast 104% | NCI/ADR-RES ovarian 102%

CCC(=O)Nc1nnc(Cc2ccc(OC)c(OC)c2)s1
inactive: UO-31 renal 19.6% | A498 renal 85.2% | CCRF-CEM leukemia 38.3% | MOLT-4 leukemia 48.9% | RPMI-8226 leukemia 15.6% | OVCAR-5 ovarian 85.9% | SK-OV-3 ovarian 24.7% | IGROV1 ovarian 30.1%
active: SK-MEL-2 melanoma -6.77% | SN12C renal 2.77% | TK-10 renal -37.7% | ACHN renal 4.03% | CAKI-1 renal -33.6% | SR leukemia -18.1% | OVCAR-8 ovarian -32.6% | OVCAR-4 ovarian -69.7% | OVCAR-3 ovarian -45.3% | HS 578T breast -13%

C=C(C)COC(=O)c1ccccc1C(=O)OCC1(C)CO1 (configuration not stated)
inactive: SK-MEL-2 melanoma 97.5% | EKVX NSCLC 103% | SN12C renal 95.9% | TK-10 renal 102% | ACHN renal 105% | CAKI-1 renal 96.6% | CCRF-CEM leukemia 97.2% | MOLT-4 leukemia 99.7% | RPMI-8226 leukemia 110% | OVCAR-8 ovarian 95.6% | OVCAR-5 ovarian 96.8% | OVCAR-4 ovarian 110% | SK-OV-3 ovarian 110% | OVCAR-3 ovarian 108% | HS 578T breast 104% | NCI/ADR-RES ovarian 101%

CCN(CC)c1ccc(/C=C(\C#N)c2cc3ccccc3[nH]2)cc1
inactive: SK-MEL-2 melanoma 43.3% | EKVX NSCLC 71.5% | SN12C renal 69.4% | UO-31 renal 81.1% | CAKI-1 renal 41.6% | A498 renal 52.7% | CCRF-CEM leukemia 50.9% | MOLT-4 leukemia 37.8% | SR leukemia 24.6% | OVCAR-8 ovarian 63.4% | OVCAR-5 ovarian 72.4% | OVCAR-4 ovarian 68.2% | IGROV1 ovarian 65.1% | OVCAR-3 ovarian 20.9% | HS 578T breast 58.3% | NCI/ADR-RES ovarian 35.4%
